± gives the standard deviation of the averaged measurements.
test system: TDF; assay: cell number relative to DMSO (% of DMSO); higher = more cells (less growth inhibition / toxicity); conditions: concentration: 10 µM; 24 h
In short: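 Using 384-well plates with 800 cells per well in RPMI plus 10% FBS, HCC1569 and TDF cells were exposed to compounds at 10 µM, in triplicate, for 24 h at 37 °C. Imaging of six fields per well at ×10 followed H1.0 and DAPI staining. The reported quantity, H1.0 nuclear intensity or cell number, is a median of replicates given as percent of the plate control, and HCC1569 values were smoothed for positional effects.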
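Also: TDF denotes transformed human dermal fibroblasts of mesenchymal origin.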

Structure (SMILES) | cell number
COc1cc(Oc2ccnc3cc(OC)c(OC)cc23)ccc1NC(=O)NC(C)c1nccs1 (stereo not given) | 47
Cc1ccccc1C(OCCN(C)C)c1ccccc1.Cl (stereo not given) [Orphenadrine hydrochloride] | 111
CCCCCC(O)C=CC1C(O)CC(O)C1CC=CCCCC(=O)O (stereo not given) [Dinoprost] | 106
CC(=O)O.NC(N)=NN=Cc1c(Cl)cccc1Cl [Guanabenz acetate] | 98
COc1cc2nc(N3CCN(C(=O)C4CCCO4)CC3)nc(N)c2cc1OC (stereo not given) [Terazosin] | 87.9
C=C(C)C1CC=C(C(=O)O)CC1 (single isomer, unassigned; (-)) [(-)-Perillic acid] | 104
CCCCCCCCCCCCCCCCOCC(COCC(F)(F)F)OP(=O)([O-])OC.[Li+] (stereo not given) | 93.8
COC(=O)C1=C(C)NC(C)=C(C(=O)OC)C1c1ccccc1[N+](=O)[O-] [Nifedipine] | 102 ± 7
N#CCNC(=O)c1ccc(-c2ccnc(Nc3ccc(N4CCOCC4)cc3)n2)cc1 | 36.1
CN(C)CCC(CSc1ccccc1)Nc1ccc(S(=O)(=O)NC(=O)c2ccc(N3CCN(Cc4ccccc4-c4ccc(Cl)cc4)CC3)cc2)cc1[N+](=O)[O-] (stereo not given) | 106
CC1(C)SC2C(NC(=O)COc3ccccc3)C(=O)N2C1C(=O)[O-] (stereo not given) [Pencillin V] | 101
CS(=O)(=O)N1CCN(Cc2cc3nc(-c4cccc5[nH]ncc45)nc(N4CCOCC4)c3s2)CC1 | 77.8
Cc1ncc([N+](=O)[O-])n1CCO [Metronidazole] | 104
CS(=O)(=O)Nc1ccc([N+](=O)[O-])cc1Oc1ccccc1 [Nimesulide] | 107 ± 2.2
c1ccc(-c2cnc(Nc3ccc(OCCN4CCCC4)cc3)s2)cc1 [Flt-3 Inhibitor III] | 74.2
CCCCC=CCCCCCCCCC(=O)O [10(E)-Pentadecenoic acid] | 95.8
CN(C)CCC=C1c2ccccc2CCc2ccccc21.Cl [Amitriptyline hydrochloride] | 100
COc1ccc(C2Sc3ccccc3N(CCN(C)C)C(=O)C2OC(C)=O)cc1.Cl (stereo not given) [Diltiazem hydrochloride] | 100
O=C(CCCN1CCC(O)(c2cccc(C(F)(F)F)c2)CC1)c1ccc(F)cc1 [Trifluperidol] | 95.7
NS(=O)(=O)c1ccc2c(c1)C1C=CCC1C(c1ccc(Br)cc1)N2 (stereo not given) | 91.3

Structure (SMILES) | cell number
CCCCCCCCCC(=O)OCC(CO)OC(=O)CCCCCCCCC (stereo not given) [1,2-Didecanoyl-glycerol (10:0)] | 98.8
CON=C(C(=O)NC1C(=O)N2C(C(=O)[O-])=C(COC(C)=O)CSC12)c1csc(N)n1.[Na+] (stereo not given) [Cefotaxime sodium] | 117
N[C@H](C(=O)O)c1cc(O)cc(O)c1 [(S)-3,5-Dihydroxyphenylglycine] | 105
CC(C)CCNC(C)C1CCC2C3CC=C4CC(O)CCC4(C)C3CCC12C (stereo not given) [22-Azacholesterol] | 98.5
CC(=O)Nc1ccc(NC(=S)NC(=O)c2ccc(C(C)(C)C)cc2)cc1 [p53 Activator (Tenovin-1)] | 91.1
CCC1(O)CC2CN(CCc3c([nH]c4ccccc34)C(C(=O)OC)(c3cc4c(cc3OC)N(C)C3C(O)(C(=O)OC)C(OC(C)=O)C5(CC)C=CCN6CCC43C65)C2)C1 (stereo not given) [Vinblastine] | 9.51
CC(C)(O)c1ccccc1CCC(SCC1(CC(=O)O)CC1)c1cccc(C=Cc2ccc3ccc(Cl)cc3n2)c1 (stereo not given) [Montelukast] | 101
CC(C)=CCCC(C)=CCCC(C)=CCSCC(=O)O [Farnesylthoiacetic acid] | 101
CC(=O)NNC(=O)N1Cc2ccccc2Oc2ccc(Cl)cc21 | 114
CCCc1nc2c(C)cc(-c3nc4ccccc4n3C)cc2n1Cc1ccc(-c2ccccc2C(=O)O)cc1 [Telmisartan] | 97.5
N[C@@H](Cc1c[nH]c2ccc(O)cc12)C(=O)O [5-Hydroxy-L-tryptophan] | 94.8
O=C(C=Cc1ccc(O)c(O)c1)c1ccc(O)cc1O [Butein] | 89.2
COc1cc(C=C(C#N)C(=O)c2ccc(O)c(O)c2)cc(I)c1O [I-OMe-Tyrphostin AG 538] | 102
C=Cc1c(C)c2cc3[nH]c(cc4nc(cc5nc(cc1[nH]2)C(C)=C5CCC(=O)O)C(CCC(=O)O)=C4C)c(C)c3C=C [Protoporphyrin IX disodium] | 86.7
Cc1ccc(C(=CCN2CCCC2)c2ccccn2)cc1.Cl [Triprolidine hydrochloride] | 105
N#CC(=Cc1ccc(O)c(O)c1)C(=O)NCCCNC(=O)C(C#N)=Cc1ccc(O)c(O)c1 [Tyrphostin AG 537] | 101
CCCCCCCCC(O)C=CC=CC=CC(O)CCCC(=O)O (stereo not given) [Leukotriene B3] | 93.8
CC1C(=O)CCC2C1(C)CCC1C2(C)CCC2(C)C3CC(C)(C)CCC3(C)CCC12C (stereo not given) [Friedelin] | 102
CCOC(=O)[C@H](CCc1ccccc1)N[C@@H](C)C(=O)N1C(=O)N(C)C[C@H]1C(=O)O.Cl | 99.6
Brc1c(Br)c(Br)c2[nH]cnc2c1Br [4,5,6,7-tetrabromo-1H-benzimidazole] | 71.5

— the supplement of paper PMC7156485
